Data as given in PubChem BioAssay.
A number with no mark means an inactive call. No rule for the calls is given here. Where a SMILES comes first, the peptide text is derived from it. [ ]: non-standard residue; d: D form. The star is where a group is joined. ξ: configuration not given here. Piv = CC(C)(C)C(=O)*; ξNva = CCCC(N)C(=O)O

target: Pantothenate synthetase (Mycobacterium tuberculosis (strain ATCC 25618 / H37Rv)) (UniProt P9WIL5); experiment: Recombinant Mtb pantothenate synthetase (PanC) inhibitors, coupled enzyme, confirmatory (AID 375); conditions: coupled enzyme assay; at 10 µM, stronger effect = higher value;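 also: 0% = full reaction with vehicle and 100% = no enzyme background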
Sequence (P9WIL5 whole entry, looked up): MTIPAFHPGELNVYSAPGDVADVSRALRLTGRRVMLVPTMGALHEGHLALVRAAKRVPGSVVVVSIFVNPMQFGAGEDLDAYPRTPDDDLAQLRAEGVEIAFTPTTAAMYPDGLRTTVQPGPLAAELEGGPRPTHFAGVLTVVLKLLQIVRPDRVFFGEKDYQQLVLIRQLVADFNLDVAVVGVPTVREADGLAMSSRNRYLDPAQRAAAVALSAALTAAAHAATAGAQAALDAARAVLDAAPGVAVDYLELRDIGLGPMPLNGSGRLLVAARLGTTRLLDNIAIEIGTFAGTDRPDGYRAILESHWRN

SMILES	inhibition [%]
O=C(Nc1nccs1)c1ccc(COc2ccccc2Br)o1	0
Cn1c(SCc2nc3ccccc3c(=O)[nH]2)nnc1-c1ccco1	13
O=C1c2ccccc2NC(c2cccc(F)c2)N1Cc1ccco1 (stereo not given)	0
CC(C)CN(C(=O)COC(=O)Cc1n[nH]c(=O)c2ccccc12)C1CCS(=O)(=O)C1 (stereo not given)	2
Cc1c(NC(=O)C2CCCCN2S(=O)(=O)c2ccc(Cl)cc2)c(=O)n(-c2ccccc2)n1C (stereo not given)	0
CC(C)C(=O)Nc1ccc2c(c1)nc1n2CCSC1	0
Cc1ccc(S(=O)(=O)Cc2ccc(C(=O)NCCCN3CCN(C)CC3)o2)cc1	1
COc1cccc(CNC(=O)CCS(=O)(=O)c2cccc3nsnc23)c1	6
CCC1(NC(C)=O)CC2CC1CC2NC(C)=O (stereo not given)	0
CCCn1nc(NS(=O)(=O)c2ccccc2)c2cc3ccccc3nc21	1
COc1ccc(-c2cc3nc(C)c(CCC(=O)NCc4ccco4)c(C)n3n2)c(OC)c1	0
CC(=O)NCc1nc2ccccc2n1C(C)C	0
CCOc1ccc(S(=O)(=O)N(C)C)cc1-c1nc2c(C(C)(C)C)nn(C)c2c(=O)[nH]1	0
COC(=O)c1c(NC(=O)CCc2ccc(C)o2)sc(C)c1C	1
CC(C)Cn1c(N)c(C(=O)COC(=O)c2cc(-c3ccco3)nc3ccccc23)c(=O)n(C)c1=O	7
Cc1cccc(OCC(=O)N2CCN(C(=O)Cc3ccccc3)CC2)c1	1
O=C(CSc1nnc(CNC(=O)c2cccs2)o1)Nc1cccc(C(F)(F)F)c1	0
CC1(C)NC(=O)N(CC(O)CN(Cc2ccccc2)Cc2ccccc2)C1=O (stereo not given)	0
CCCC(NC(=O)CNC(=O)C(C)(C)C)C(=O)O (stereo not drawn) (Piv-Gly-[ξNva]-OH)	0
COc1ccccc1CN(Cc1nc2ccccc2c(=O)[nH]1)C(=O)Nc1ccccc1	0

SMILES	inhibition [%]
CC1(C)CC(=O)C=C(Nc2ccc(F)cc2)C1	0
CCSc1nc(N)c(C#N)c(-c2ccccc2Cl)c1C#N	6
Cc1onc(-c2ccccc2)c1C(=O)Nc1ccc(S(=O)(=O)N2CCCCC2)cc1	0
COc1cc(OC)cc(-c2nc3nc(C)c(CCC(=O)O)c(C)n3n2)c1	0
CC(CN1CCN(C)CC1)OC(=O)c1ccc(Cl)cc1Cl (stereo not given)	0
CCOC(=O)c1ccc(N2C(=O)CC(NC3CCN(C(=O)c4ccc(F)cc4)CC3)C2=O)cc1 (stereo not given)	1
CCOC(=O)c1cnc(-n2nc(C)cc2C)nc1Nc1cccc(C(C)=O)c1	0
CC(=O)Nc1cccc(NC(=O)CSc2nn3c(=O)c(C)nnc3s2)c1	2
COC(=O)C1(C)NC(c2cccs2)C2C(=O)N(c3ccccc3F)C(=O)C21 (stereo not given)	0
O=C(Nc1ccc(O)cc1)C1CCCN1S(=O)(=O)c1ccc(F)cc1 (stereo not given)	0
Cc1nn(C)c(C)c1S(=O)(=O)N1CCCC(C(=O)N2CCN(c3ccc(Cl)cc3)CC2)C1 (stereo not given)	0
Cc1[nH]nc(N=CC2=C(O)CC(C)(C)CC2=O)c1-c1ccccc1	5
COc1cc(C(=O)NCC(=O)OCC(=O)c2ccc[nH]2)cc(OC)c1OC	2
CC(=O)c1cc(-c2ccccc2)n(CC(=O)N2CCC(N3CCCCC3)CC2)c1C	0
N#CC(C(=O)C1CCCCC1)c1nc2ccccc2[nH]1 (stereo not given)	0
O=C1CCNc2cc3ccccc3cc21	3
CC(=O)OCC(=O)[C@@]12OC3(CCCC3)O[C@@H]1C[C@H]1[C@@H]3CCC4=CC(=O)C=C[C@]4(C)[C@@]3(F)[C@@H](O)C[C@@]12C	1
Cc1ccc(Nc2nc(N)nc(CN3CCN(Cc4ccc5c(c4)OCO5)CC3)n2)cc1	0
O=C(NC1CCCCC1)n1c(=O)oc2ccc(Cl)cc21	5
O=C(CSc1nnc(Cc2ccccc2)n1-c1cccc(Cl)c1)N1CCOCC1	0
